Assay results taken from PubChem BioAssay (EPA / NIEHS).
Records with an inconclusive call do not appear. The source made the active and inactive calls. The calls were made as follows, unless noted: active = hit-call score of the fitted dose curve at least 0.9, where 1 is the maximum; inconclusive = response in the unintended direction; inactive = score below 0.9.

Key:
[1] = target: human Retinoid X Receptor beta (RXRb), RXRB (gene 6257) (UniProt P28702); experiment: ATG_RXRb_TRANS: Attagene TRANS-FACTORIAL HepG2 Assay for human Retinoid X Receptor beta (RXRb) (AID 2283013)
Sequence of human Retinoid X Receptor beta (RXRb), RXRB (gene 6257) (P28702 whole entry, looked up, the tested form may be a part): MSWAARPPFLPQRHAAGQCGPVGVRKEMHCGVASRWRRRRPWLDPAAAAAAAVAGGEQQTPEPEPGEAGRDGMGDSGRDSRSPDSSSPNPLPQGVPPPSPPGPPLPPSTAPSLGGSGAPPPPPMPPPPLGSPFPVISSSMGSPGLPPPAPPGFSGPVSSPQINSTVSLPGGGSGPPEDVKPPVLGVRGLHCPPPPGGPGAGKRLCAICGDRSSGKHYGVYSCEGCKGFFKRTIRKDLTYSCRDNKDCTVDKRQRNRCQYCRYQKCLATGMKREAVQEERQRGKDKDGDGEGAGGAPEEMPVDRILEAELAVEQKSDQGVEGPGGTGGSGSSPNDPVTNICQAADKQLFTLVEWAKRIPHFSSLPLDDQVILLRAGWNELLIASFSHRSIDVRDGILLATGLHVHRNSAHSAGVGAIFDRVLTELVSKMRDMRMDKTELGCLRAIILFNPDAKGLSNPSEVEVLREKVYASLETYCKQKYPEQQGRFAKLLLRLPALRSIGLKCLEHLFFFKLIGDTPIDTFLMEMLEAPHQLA
In short: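 Readout is reporter transcript induction after 24 h dosing. It is measured by RT-PCR of total RNA followed by fluorescent capillary electrophoresis. HepG2 liver cells carry transfected multiple reporter units driven by an exogenous RXRb-Gal4 fusion; activity is relative to DMSO.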

[2] = target: Retinoic acid receptor RXR-alpha (Homo sapiens) (UniProt P19793); experiment: ATG_RXRa_TRANS: Attagene TRANS-FACTORIAL HepG2 Assay for human Retinoid X Receptor alpha (RXRa) (AID 2283012)
Sequence of Retinoic acid receptor RXR-alpha (Homo sapiens) (P19793 whole entry, looked up, the tested form may be a part): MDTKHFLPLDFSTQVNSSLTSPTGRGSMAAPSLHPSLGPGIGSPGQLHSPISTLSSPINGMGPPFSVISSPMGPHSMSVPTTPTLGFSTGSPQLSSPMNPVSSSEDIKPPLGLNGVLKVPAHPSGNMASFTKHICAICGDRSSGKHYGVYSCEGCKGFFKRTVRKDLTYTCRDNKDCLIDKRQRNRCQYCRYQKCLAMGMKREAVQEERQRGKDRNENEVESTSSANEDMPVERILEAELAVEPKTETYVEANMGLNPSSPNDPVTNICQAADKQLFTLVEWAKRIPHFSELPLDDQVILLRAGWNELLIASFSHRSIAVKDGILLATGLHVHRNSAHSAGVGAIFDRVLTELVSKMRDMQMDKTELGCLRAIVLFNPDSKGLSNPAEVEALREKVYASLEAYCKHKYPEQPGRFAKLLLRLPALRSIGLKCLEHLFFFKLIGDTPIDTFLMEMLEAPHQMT
In short: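 TRANS format reporting activity of exogenous RXRa-Gal4 chimera in transiently transfected HepG2, 24 h exposure. Reporter transcripts quantified by RT-PCR with capillary electrophoresis, with gain of signal scored relative to DMSO.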

[3] = target: human Vitamin D Receptor (VDR), VDR (gene 7421) (UniProt P11473); experiment: ATG_VDR_TRANS: Attagene TRANS-FACTORIAL HepG2 Assay for human Vitamin D Receptor (VDR) (AID 2283022)
Sequence of human Vitamin D Receptor (VDR), VDR (gene 7421) (P11473 whole entry, looked up): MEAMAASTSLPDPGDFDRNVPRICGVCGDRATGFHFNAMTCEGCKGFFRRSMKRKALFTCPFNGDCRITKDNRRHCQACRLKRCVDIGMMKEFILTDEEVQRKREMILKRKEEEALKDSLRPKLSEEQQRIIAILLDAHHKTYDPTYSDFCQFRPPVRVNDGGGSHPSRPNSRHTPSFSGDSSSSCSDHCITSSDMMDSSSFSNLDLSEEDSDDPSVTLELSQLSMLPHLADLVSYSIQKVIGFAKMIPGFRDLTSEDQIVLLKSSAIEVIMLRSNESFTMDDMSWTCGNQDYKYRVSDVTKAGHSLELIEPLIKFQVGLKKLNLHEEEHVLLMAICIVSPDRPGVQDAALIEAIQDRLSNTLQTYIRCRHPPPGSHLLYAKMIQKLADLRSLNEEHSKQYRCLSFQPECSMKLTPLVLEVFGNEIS
In short: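 Multiplexed TRANS reporter in HepG2; 24 h treatment; reporter mRNA by RT-PCR plus capillary electrophoresis; upregulation scored relative to DMSO.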

[4] = target: human Thyroid Receptor alpha (THRa1), THRA (gene 7067) (UniProt P10827); experiment: ATG_THRa1_TRANS: Attagene TRANS-FACTORIAL HepG2 Assay for human Thyroid Receptor alpha (THRa1) (AID 2283014)
Sequence of human Thyroid Receptor alpha (THRa1), THRA (gene 7067) (P10827 whole entry, looked up, the tested form may be a part): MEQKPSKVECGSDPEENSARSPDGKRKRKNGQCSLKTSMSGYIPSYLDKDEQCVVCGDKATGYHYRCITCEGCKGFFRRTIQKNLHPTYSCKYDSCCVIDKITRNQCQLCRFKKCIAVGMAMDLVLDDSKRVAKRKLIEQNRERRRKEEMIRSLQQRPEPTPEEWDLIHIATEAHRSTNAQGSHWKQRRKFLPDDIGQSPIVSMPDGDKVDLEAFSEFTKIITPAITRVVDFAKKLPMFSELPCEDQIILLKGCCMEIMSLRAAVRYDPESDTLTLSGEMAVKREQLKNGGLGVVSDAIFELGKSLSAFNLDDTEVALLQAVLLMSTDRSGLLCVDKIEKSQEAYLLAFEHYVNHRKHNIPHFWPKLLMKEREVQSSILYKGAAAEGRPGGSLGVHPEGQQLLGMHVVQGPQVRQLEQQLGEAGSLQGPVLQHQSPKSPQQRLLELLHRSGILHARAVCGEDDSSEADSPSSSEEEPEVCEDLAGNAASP
In short: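 Measured here is mRNA from a GAL4-UAS reporter in transfected HepG2 cells carrying a Gal4-fused receptor, 24 h post-dose. DMSO served as negative control and baseline.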

[5] = read-out: E-selectin (Homo sapiens) (UniProt P16581); experiment: BSK_3C_Eselectin: BioMAP Diversity Plus: 3C Assay for Eselectin Biomarker Activity (AID 2283015; active = hit-call score of the fitted dose curve at least 0.9, where 1 is the maximum; inactive = score below 0.9;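 as to outcome: cell surface E-selectin protein quantified by ELISA 24 h after dosing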); conditions: primary human endothelial cells (HUVEC); actives raise or lower the signal
In short: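 Endpoint derived by bidirectional fitting against DMSO vehicle; signal is ELISA-detected E-selectin from primary HUVEC at 24 h post-dosing, with parallel SRB staining (0.1% SRB, 560 nm) flagging cytotoxicity.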

[6] = read-out: Interleukin-1 alpha (IL1a), IL1A (gene 3552); experiment: BSK_BE3C_IL1a: BioMAP Diversity Plus: BE3C Assay for Interleukin-1 alpha (IL1a) Biomarker Activity (AID 2283016; active = hit-call score of the fitted dose curve at least 0.9, where 1 is the maximum; inactive = score below 0.9); conditions: primary human bronchial epithelial cells; actives raise or lower the signal
In short: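 IL-1a measured by ELISA after 24 h treatment of human primary bronchial epithelial cells, with gain or loss of signal fitted versus DMSO. Parallel cultures stained with SRB gauge overt cytotoxicity.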

[7] = read-out: Monocyte Chemoattractant Protein-1 (MCP1), CCL2 (gene 6347); experiment: BSK_3C_MCP1: BioMAP Diversity Plus: 3C Assay for Monocyte Chemoattractant Protein-1 (MCP1) Biomarker Activity (AID 2283017; active = hit-call score of the fitted dose curve at least 0.9, where 1 is the maximum; inactive = score below 0.9); conditions: primary human endothelial cells (HUVEC); actives raise or lower the signal
In short: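 Using human vascular primary endothelium, researchers measured MCP-1 by ELISA 24 h after treatment, with DMSO serving as negative control for bidirectional fitting.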

[8] = read-out: Monocyte Chemoattractant Protein-1 (MCP1), CCL2 (gene 6347); experiment: BSK_4H_MCP1: BioMAP Diversity Plus: 4H Assay for Monocyte Chemoattractant Protein-1 (MCP1) Biomarker Activity (AID 2283018; active = hit-call score of the fitted dose curve at least 0.9, where 1 is the maximum; inactive = score below 0.9); conditions: primary human endothelial cells (HUVEC); actives raise or lower the signal
In short: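 ELISA of MCP-1 (CCL2) 24 h after chemical dosing of HUVEC in the BioMAP 4H system. Gain or loss versus DMSO fitted; parallel SRB staining (560 nm) tracked overt cytotoxicity.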

[9] = read-out: Human Leukocyte Antigen - DR isotype (HLADR), HLA-DRA (gene 3122); experiment: BSK_3C_HLADR: BioMAP Diversity Plus: 3C Assay for Human Leukocyte Antigen - DR isotype (HLADR) Biomarker Activity (AID 2283019; active = hit-call score of the fitted dose curve at least 0.9, where 1 is the maximum; inactive = score below 0.9;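 as to outcome: ELISA of cell-surface HLA-DR on HUVEC 24 h after dosing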); conditions: primary human endothelial cells (HUVEC); actives raise or lower the signal
In short: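 Compound added to primary HUVEC cultures, 24 h incubation, then HLA-DR determined by ELISA; endpoint derived by bidirectional fitting relative to DMSO negative control.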

[10] = read-out: Interleukin-8 (IL8), CXCL8 (gene 3576); experiment: BSK_3C_IL8: BioMAP Diversity Plus: 3C Assay for Interleukin-8 (IL8) Biomarker Activity (AID 2283020; active = hit-call score of the fitted dose curve at least 0.9, where 1 is the maximum; inactive = score below 0.9); conditions: primary human endothelial cells (HUVEC); actives raise or lower the signal
In short: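 IL-8 was measured by ELISA in HUVEC cultures 24 h after chemical dosing, with gain or loss of signal fitted relative to DMSO. Parallel SRB total-protein staining tracked overt cytotoxicity.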

[11] = read-out: Monokine induced gamma interferon (MIG), CXCL9 (gene 4283); experiment: BSK_3C_MIG: BioMAP Diversity Plus: 3C Assay for Monokine induced gamma interferon (MIG) Biomarker Activity (AID 2283021; active = hit-call score of the fitted dose curve at least 0.9, where 1 is the maximum; inactive = score below 0.9;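 as to AC50: MIG protein level measured by immunoassay in the treated endothelial cultures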); conditions: primary human endothelial cells (HUVEC); actives raise or lower the signal
In short: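 ELISA measurement of MIG in human umbilical vein endothelial cells 24 h after treatment. Cytotoxicity tracked by SRB staining in parallel cultures; gain or loss of signal fitted relative to DMSO.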

[12] = BSK_3C_SRB: Viability Assessment in the BioMAP Diversity Plus: 3C Assay (AID 2283023; active = hit-call score of the fitted dose curve at least 0.9, where 1 is the maximum; inactive = score below 0.9;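 also: cells read 24 h after compound dosing; fitted both ways against DMSO so a hit may be signal rise or drop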); conditions: primary human endothelial cells (HUVEC)
In short: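 Overt cytotoxicity is gauged in parallel confluent HUVEC cultures by SRB total-protein staining at the time of biomarker measurement, 24 h after dosing. Gain or loss of signal is fitted versus DMSO.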

[13] = read-out: Matrix Metallopeptidase 1 (MMP1), MMP1 (gene 4312); experiment: BSK_BE3C_MMP1: BioMAP Diversity Plus: BE3C Assay for Matrix Metallopeptidase 1 (MMP1) Biomarker Activity (AID 2283024; active = hit-call score of the fitted dose curve at least 0.9, where 1 is the maximum; inactive = score below 0.9); conditions: primary human bronchial epithelial cells; actives raise or lower the signal
In short: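 ELISA measurement of MMP-1 after 24 h compound exposure of primary human bronchial epithelial cells. Changes in either direction fitted relative to DMSO; parallel SRB staining checked overt cytotoxicity.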

[14] = BSK_3C_Vis: BioMAP Diversity Plus: 3C Assay for Morphology Visualization (AID 2283025; active = hit-call score of the fitted dose curve at least 0.9, where 1 is the maximum; inactive = score below 0.9;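 also: fitted both ways so gain or loss versus DMSO counts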;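 as to AC50: light microscopy image of cell morphology used as background control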); conditions: primary human endothelial cells (HUVEC)
In short: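 Light-microscopy visualization of HUVEC cultures at 24 h post-treatment, with DMSO as baseline for bidirectional fitting.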

[15] = read-out: Pselectin, SELP (gene 6403); experiment: BSK_4H_Pselectin: BioMAP Diversity Plus: 4H Assay for Pselectin Biomarker Activity (AID 2283026; active = hit-call score of the fitted dose curve at least 0.9, where 1 is the maximum; inactive = score below 0.9); conditions: primary human endothelial cells (HUVEC); actives raise or lower the signal
In short: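 ELISA of surface P-selectin on HUVEC, 24 h after dosing, with parallel SRB staining (0.1% after 10% TCA fixation, 560 nm) for overt cytotoxicity. Activity fitted in both directions relative to DMSO.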

[16] = BSK_4H_SRB: Viability Assessment in the BioMAP Diversity Plus: 4H Assay (AID 2283027; active = hit-call score of the fitted dose curve at least 0.9, where 1 is the maximum; inactive = score below 0.9;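 also: cells exposed to compound for 24 h before staining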;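 as to AC50: curves fitted both ways versus DMSO so AC50 may be loss or gain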); conditions: primary human endothelial cells (HUVEC)
In short: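 HUVEC, 24 h post-dose; 10% TCA fix, 0.1% SRB stain, A560 nm. Total protein = overt cytotoxicity, parallel to biomarker read. Bidirectional fit vs DMSO baseline.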

[17] = BSK_BE3C_SRB: Viability Assessment in the BioMAP Diversity Plus: BE3C Assay (AID 2283028; active = hit-call score of the fitted dose curve at least 0.9, where 1 is the maximum; inactive = score below 0.9); conditions: primary human bronchial epithelial cells
In short: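 SRB total-protein staining (0.1%, after TCA fixation) of chemically dosed human bronchial epithelial primary cells at 24 h; DMSO serves as the negative control for bidirectional curve fitting.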

[18] = read-out: Thrombomodulin, THBD (gene 7056); experiment: BSK_3C_Thrombomodulin: BioMAP Diversity Plus: 3C Assay for Thrombomodulin Biomarker Activity (AID 2283029; active = hit-call score of the fitted dose curve at least 0.9, where 1 is the maximum; inactive = score below 0.9); conditions: primary human endothelial cells (HUVEC); actives raise or lower the signal
In short: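 ELISA measurement of thrombomodulin on HUVEC surface 24 h after chemical dosing; activity fitted in both directions relative to DMSO vehicle.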

[19] = read-out: Urokinase-type plasminogen activator receptor (uPAR), PLAUR (gene 5329); experiment: BSK_4H_uPAR: BioMAP Diversity Plus: 4H Assay for Urokinase-type plasminogen activator receptor (uPAR) Biomarker Activity (AID 2283030; active = hit-call score of the fitted dose curve at least 0.9, where 1 is the maximum; inactive = score below 0.9); conditions: primary human endothelial cells (HUVEC); actives raise or lower the signal
In short: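 Endpoint derived via bidirectional curve fitting against DMSO baseline; readout was ELISA detection of uPAR on umbilical vein endothelial cells at 24 h post-treatment, with SRB-stained parallel cultures assessing cytotoxicity.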

[20] = read-out: Vascular endothelial growth factor receptor 2 (Homo sapiens) (UniProt P35968); experiment: BSK_4H_VEGFRII: BioMAP Diversity Plus: 4H Assay for Vascular endothelial growth factor receptor 2 (VEGFR2) Biomarker Activity (AID 2283031; active = hit-call score of the fitted dose curve at least 0.9, where 1 is the maximum; inactive = score below 0.9;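 as to AC50: cell-surface VEGFR2 protein level quantified by ELISA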); conditions: primary human endothelial cells (HUVEC); actives raise or lower the signal
In short: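 In this multiplexed HUVEC system, biomarker ELISA was performed after 24 h chemical exposure. Parallel SRB staining (TCA fixation, 560 nm) tracked cytotoxicity; DMSO served as baseline.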

Sequence of E-selectin (Homo sapiens) (P16581 whole entry, looked up): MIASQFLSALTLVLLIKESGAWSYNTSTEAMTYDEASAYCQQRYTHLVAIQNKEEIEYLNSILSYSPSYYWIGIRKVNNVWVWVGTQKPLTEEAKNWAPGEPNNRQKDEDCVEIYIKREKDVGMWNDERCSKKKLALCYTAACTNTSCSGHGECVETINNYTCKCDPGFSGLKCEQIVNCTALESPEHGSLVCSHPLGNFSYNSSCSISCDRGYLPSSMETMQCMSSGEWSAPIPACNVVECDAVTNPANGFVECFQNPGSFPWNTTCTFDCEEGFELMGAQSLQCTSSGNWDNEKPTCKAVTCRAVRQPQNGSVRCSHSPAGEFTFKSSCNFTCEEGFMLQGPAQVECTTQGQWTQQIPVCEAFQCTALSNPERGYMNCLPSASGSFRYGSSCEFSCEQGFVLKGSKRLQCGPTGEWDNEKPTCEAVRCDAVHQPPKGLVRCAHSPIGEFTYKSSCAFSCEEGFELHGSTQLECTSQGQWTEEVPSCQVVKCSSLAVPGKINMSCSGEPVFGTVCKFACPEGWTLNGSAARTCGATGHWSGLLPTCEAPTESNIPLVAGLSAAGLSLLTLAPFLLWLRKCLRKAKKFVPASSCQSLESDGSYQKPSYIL

CN(C)c1cccc(O)c1
outcome [1]: inactive

OC[C@H]1O[C@@H]2O[C@H]3[C@H](O)[C@@H](O)[C@@H](O[C@H]4[C@H](O)[C@@H](O)[C@@H](O[C@H]5[C@H](O)[C@@H](O)[C@@H](O[C@H]6[C@H](O)[C@@H](O)[C@@H](O[C@H]7[C@H](O)[C@@H](O)[C@@H](O[C@H]8[C@H](O)[C@@H](O)[C@@H](O[C@H]9[C@H](O)[C@@H](O)[C@@H](O[C@H]1[C@H](O)[C@H]2O)O[C@@H]9CO)O[C@@H]8CO)O[C@@H]7CO)O[C@@H]6CO)O[C@@H]5CO)O[C@@H]4CO)O[C@@H]3CO
outcome [1]: inactive

COCCOCCOCCO
outcome [2]: inactive | outcome [3]: inactive

[O-]n1ccccc1=S.[O-]n1ccccc1=S.[Zn+2]
outcome [1]: inactive

FC(F)(F)COCC(F)(F)F
outcome [2]: inactive | outcome [3]: inactive

COC(=O)c1ccc(OC)cc1
outcome [2]: inactive | outcome [3]: inactive

CCc1ccc(O)c(OC)c1
outcome [1]: inactive

O=C1NC2NC(=O)NC2N1 (stereo not given)
outcome [2]: inactive | outcome [3]: inactive

CC(=O)C(C)O (stereo not given)
outcome [2]: inactive | outcome [3]: inactive

O=C1OC(=O)c2c(Br)c(Br)c(Br)c(Br)c21
outcome [2]: inactive | outcome [3]: inactive

C/C=C(\C)C(=O)OCCc1ccccc1
outcome [1]: inactive | outcome [4]: inactive

O=P(O)(O)O
outcome [1]: inactive

CCC1(C)NC(=O)NC1=O (stereo not given)
outcome [2]: inactive | outcome [3]: inactive

CCc1ccc(O)cc1
outcome [2]: inactive | outcome [3]: inactive

CC(C)CCCCCCc1ccc(OCCOCCO)cc1
outcome [1]: inactive

CC(=O)Nc1ccc(C(=O)CCl)cc1
outcome [1]: inactive | outcome [4]: inactive | AC50 [5]: 7.26 µM (active) | AC50 [6]: 14.9 µM (active) | AC50 [7]: 11.2 µM (active) | AC50 [8]: 9.64 µM (active) | AC50 [9]: 5.06 µM (active) | AC50 [10]: 20 µM (active) | AC50 [11]: 10.9 µM (active) | outcome [3]: inactive | AC50 [12]: 9.52 µM (active) | AC50 [13]: 13.2 µM (active) | AC50 [14]: 4.8 µM (active) | AC50 [15]: 4.79 µM (active) | AC50 [16]: 6.69 µM (active) | outcome [17]: inactive | outcome [18]: inactive | AC50 [19]: 9.47 µM (active) | AC50 [20]: 9.38 µM (active)

COc1cc(C(C)C)ccc1C
outcome [2]: inactive | outcome [3]: inactive

C=C1CC[C@H](O)C/C1=C/C=C1\CCC[C@]2(C)[C@@H]([C@H](C)/C=C/[C@H](C)C(C)C)CC[C@@H]12
outcome [2]: inactive | AC50 [3]: 3.98 µM (active)

CCCC(C)=O
outcome [1]: inactive | outcome [4]: inactive

COC(=O)c1ccc([N+](=O)[O-])cc1
outcome [1]: inactive | outcome [4]: inactive

CCCCCCC(C)(C)S
outcome [1]: inactive

COC(=O)c1ccc(C)cc1C1=NC(C)(C(C)C)C(=O)N1 (stereo not given) (tested in a mixture with another compound)
outcome [2]: inactive | outcome [3]: inactive

CCCCCCCCCC(=O)OC
AC50 [1]: 47 µM (active)

Nc1ccc2c(O)cc(S(=O)(=O)O)cc2c1
outcome [1]: inactive

C[N+](C)(C)CCCCCC[N+](C)(C)C
outcome [1]: inactive | outcome [4]: inactive

CCCCCCCCCCCCS(=O)(=O)Cl
outcome [1]: inactive

CC(C)OCCO
outcome [2]: inactive | outcome [3]: inactive

NC(=S)NNC(N)=S
outcome [1]: inactive

Nc1ccc(Cl)c([N+](=O)[O-])c1
outcome [2]: inactive | outcome [3]: inactive

CC=Cc1ccc(OCC)c(O)c1
outcome [1]: inactive | outcome [4]: inactive | outcome [5]: inactive | outcome [6]: inactive | outcome [7]: inactive | outcome [8]: inactive | outcome [9]: inactive | outcome [10]: inactive | outcome [11]: inactive | outcome [3]: inactive | outcome [12]: inactive | outcome [13]: inactive | outcome [14]: inactive | outcome [15]: inactive | outcome [16]: inactive | outcome [17]: inactive | outcome [18]: inactive | outcome [19]: inactive | outcome [20]: inactive

Oc1ccc2cc(SSc3ccc4cc(O)ccc4c3)ccc2c1
outcome [1]: inactive | outcome [4]: inactive
